Reference: ChEMBL document CHEMBL4513216, “Probing the Open Global Health Chemical Diversity Library for Multistage-Active Starting Points for Next-Generation Antimalarials” (ACS Infect Dis, 2020)
The whole screen tested about 68,000 compounds, of which about 2,700 (4%) showed an effect of 50% or more. What follows is part of a selection rich in strong results, with near analogues and random picks from the rest.

tested on: Plasmodium berghei; assay: Screen against P. berghei liver stage (PbLuc), transformed with Luciferase, at 2uM; assay type: functional, HepG2; settings: tested at 2 uM

With `Cc1n[nH]c(=O)c2c(NC(=O)CN3CCC(O)CC3)oc(C)c12` as the compound, how does the INHIBITION read?
Its INHIBITION is 5.72%.

Which INHIBITION does the source give for `O=C(NCc1cc[nH]n1)NCC(O)c1ccc(F)c(F)c1` (stereo not given) here?
Its INHIBITION is -87.87%.

With `CC(C)c1noc(CCC(=O)N2CCN(C)CC2c2ccccc2)n1` (stereo not given) as the compound, how does the INHIBITION read?
Its INHIBITION is 57.59%.

Which INHIBITION does the source give for `O=c1c2ccc(C(F)(F)F)cc2ncn1CCCN1CCCCC1CO` (stereo not given) here?
Its INHIBITION is -13.49%.

With `CN(Cc1ccsc1)C(=O)CN1CCOC(Cn2cccn2)C1` (stereo not given) as the compound, how does the INHIBITION read?
The INHIBITION was 62.46%.

`CNC(=O)CCc1cc(C)nc(C2CCN(c3ccccc3)CC2)c1` was tested. Which INHIBITION did it give?
The INHIBITION was -107.54%.

For `OC1(CN(Cc2cccnc2)C2CCCCC2)CNCCOC1` (stereo not given), which INHIBITION is on record?
Its INHIBITION is 74.3%.

Which INHIBITION does the source give for `CCC(NC(=O)c1cc(NC(C)=O)ccc1Cl)c1cc(C)ccn1` (stereo not given) here?
Its INHIBITION is 57.75%.

`Cc1cccc(CNc2n[nH]c(C)n2)c1` was tested. Which INHIBITION did it give?
The INHIBITION was 14.11%.

Which INHIBITION does the source give for `COc1ccc(CN2CC(O)CN(C(=O)c3ccccc3)CC2=O)cc1` (stereo not given) here?
Its INHIBITION is -21.31%.

For `Cc1noc(CNc2ccccc2C(=O)N2CCCC(O)C2)n1` (stereo not given), which INHIBITION is on record?
The INHIBITION was 74.11%.

With `Cc1nnc(N2C[C@@H]3CCCO[C@@H]3[C@H](N3CCCC3=O)C2)s1` as the compound, how does the INHIBITION read?
The INHIBITION was 21.57%.

Which INHIBITION does the source give for `Cc1c(Br)cc2c(c1C)OCC(N(C)C)C2=O` (stereo not given) here?
Its INHIBITION is -5.64%.

Which INHIBITION does the source give for `CC(C)(C)C(O)CN1CCN(CCOCC(F)(F)F)CC1` (stereo not given) here?
Its INHIBITION is -17.11%.

`CCn1nnc2c1C(COCCN(C)C)CN(S(=O)(=O)CC)C2` (stereo not given) was tested. Which INHIBITION did it give?
Its INHIBITION is 29.19%.

How did the INHIBITION turn out when `COc1ccc(CN2CCC3(CCN(c4cccnc4)C3=O)C2)cc1` (stereo not given) was run?
Its INHIBITION is 0.83%.

Which INHIBITION does the source give for `CNC(=O)C1CCCN(c2nc(-c3ccco3)nc3c2CCNCC3)C1` (stereo not given) here?
Its INHIBITION is -44.93%.

Which INHIBITION does the source give for `CN(C)C[C@H]1C[C@@H]2CN(C(=O)c3ccno3)C[C@@H]2O1` here?
Its INHIBITION is -30.38%.

How did the INHIBITION turn out when `Cc1nn2cccnc2c1C(=O)N1CCCC(n2ccnc2C)C1` (stereo not given) was run?
Its INHIBITION is 56.02%.

`O=C(Nc1nncs1)NC1CCCc2c1cnn2CCO` (stereo not given) was tested. Which INHIBITION did it give?
Its INHIBITION is 8.27%.

For `Cc1nc(CN2CCCN(C(=O)c3c(C)oc(C)c3C)CC2)cs1`, which INHIBITION is on record?
Its INHIBITION is 59.54%.

`CC(C)NC(=O)NCCCc1cccc(F)c1` was tested. Which INHIBITION did it give?
Its INHIBITION is 78.96%.

How did the INHIBITION turn out when `CCN(CC)S(=O)(=O)N1C[C@@H](O)[C@H](Oc2cccc(F)c2)C1` was run?
Its INHIBITION is 16.01%.

How did the INHIBITION turn out when `COc1cccc(Cl)c1C(C(=O)O)N1CCC(O)(c2cccnc2)CC1` (stereo not given) was run?
The INHIBITION was -4.09%.

`Cc1cc(C)n(CC2CCCN2C(=O)c2c(C)noc2C)n1` (stereo not given) was tested. Which INHIBITION did it give?
The INHIBITION was -27.28%.

For `CC(C)(C)Nc1nc(-c2cccnc2)c(-c2ccnc(NCCO)n2)s1`, which INHIBITION is on record?
The INHIBITION was -31.71%.

Which INHIBITION does the source give for `COCC(=O)N1CCC2(COCc3cnc(-c4ccccc4)nc32)C1` (stereo not given) here?
The INHIBITION was -22.64%.

`CCN1CCO[C@]2(CCC[C@H]2COCc2csc(C)n2)C1` was tested. Which INHIBITION did it give?
Its INHIBITION is 32.95%.

Which INHIBITION does the source give for `COc1ccc(CNC(=O)CCn2cc(C)cn2)cc1C` here?
Its INHIBITION is -14.47%.

For `COCCCN1CC2(CCC1=O)CCN(Cc1cc(C(C)C)no1)CC2`, which INHIBITION is on record?
The INHIBITION was 50.86%.

Which INHIBITION does the source give for `CCC[C@H]1CN(S(=O)(=O)c2c(C)noc2C)C[C@@H]1N` here?
Its INHIBITION is 51.31%.

With `COc1ccc(Cl)cc1CC(=O)NS(=O)(=O)c1ccc(C(N)=O)cc1` as the compound, how does the INHIBITION read?
The INHIBITION was 58.96%.

With `c1ccc(-n2cc(CN3CCCC3Cn3cncn3)nn2)cc1` (stereo not given) as the compound, how does the INHIBITION read?
The INHIBITION was 15.47%.

For `c1ccc(OC2COC3(CCN(CC4CC4)CC3)C2)nc1` (stereo not given), which INHIBITION is on record?
Its INHIBITION is -17.63%.

With `O=C(NCC1(c2ccc(F)cc2)CC1)N1CCC2(CCOC2)C1` (stereo not given) as the compound, how does the INHIBITION read?
The INHIBITION was -21.09%.

For `CCNc1ncc(C(=O)NCc2csc(-c3ncccn3)n2)cn1`, which INHIBITION is on record?
Its INHIBITION is -27.47%.

`CN(C)CCN1CCC2(CCCN(C(=O)C3CCC3)C2)CC1` was tested. Which INHIBITION did it give?
Its INHIBITION is -9.47%.

`COCCN1C(=O)CCC12CCC(NCc1ccc(OC)cc1)CC2` (stereo not given) was tested. Which INHIBITION did it give?
The INHIBITION was 25.43%.

`O=C(CCn1cccc1)NCc1ccc(CN2CCCCCC2)o1` was tested. Which INHIBITION did it give?
The INHIBITION was 56.24%.

For `Cc1cc(C)n(C2CCCN(C(=O)c3cc(C(N)=O)cs3)C2)n1` (stereo not given), which INHIBITION is on record?
Its INHIBITION is 20.93%.

With `O=C(c1ccsc1)N1CCC(Nc2cccnn2)CC1` as the compound, how does the INHIBITION read?
The INHIBITION was 2.8%.

Which INHIBITION does the source give for `CCOCC1c2c(ncn2C)CCN1C(=O)c1cnc(C)cn1` (stereo not given) here?
The INHIBITION was -6.19%.

`O=C(COc1coc(CN2CCCCC2)cc1=O)Nc1ccccc1Cl` was tested. Which INHIBITION did it give?
The INHIBITION was -46.67%.

`CCC(CC)n1nc(C)cc1NC(=O)C1CCOC1` (stereo not given) was tested. Which INHIBITION did it give?
Its INHIBITION is -3.87%.

`CN(Cc1noc(C2CC2)n1)C1CCN(CCn2cc(C#N)cn2)C1` (stereo not given) was tested. Which INHIBITION did it give?
The INHIBITION was -9.17%.

`CC(C)N1CCC(C(=O)N2CCC(C(O)c3nccn3C)CC2)CC1` (stereo not given) was tested. Which INHIBITION did it give?
The INHIBITION was 6.4%.

With `COc1cccc2sc(N3CC(OC(C)=O)C3)nc12` as the compound, how does the INHIBITION read?
The INHIBITION was -5.98%.

With `O=C(NCC1(Sc2ccccc2)CC1)c1c[nH]nn1` as the compound, how does the INHIBITION read?
The INHIBITION was 66.4%.

For `CC(C)CNC(=O)c1cccc(CN2CCc3c(ncn3C)C2)c1`, which INHIBITION is on record?
The INHIBITION was 21.43%.

Which INHIBITION does the source give for `c1cnnc(N2CCCC2CNCc2nc(-c3cccs3)no2)c1` (stereo not given) here?
Its INHIBITION is -8.75%.

Which INHIBITION does the source give for `CCCN(C)c1ccc(C(=O)Nc2c(C)nn(C(C)C)c2C)cc1` here?
Its INHIBITION is -17.64%.

`CCn1cc(CN2CCCN(C(=O)CCN3CCCC3=O)CC2)cn1` was tested. Which INHIBITION did it give?
Its INHIBITION is -35.65%.

Which INHIBITION does the source give for `COc1ccc(-c2cn([C@H](CO)CC(C)C)nn2)cn1` here?
The INHIBITION was 79.9%.

How did the INHIBITION turn out when `COCC(=O)NCc1cccc(Br)c1` was run?
The INHIBITION was 0.26%.

How did the INHIBITION turn out when `CCCc1nnc(NCc2ccc(OC)c(C#N)c2)o1` was run?
The INHIBITION was 48.21%.

`O=C(NCCCO)c1cc(-c2cc[nH]n2)n2ccccc12` was tested. Which INHIBITION did it give?
The INHIBITION was -50.4%.

Which INHIBITION does the source give for `c1cnc(-c2nc(CN3CCCC(N4CCCC4)C3)cs2)nc1` (stereo not given) here?
Its INHIBITION is -44.96%.

Which INHIBITION does the source give for `CCc1sc(-c2nnc(CNC(C)Cn3cc(C)cn3)o2)cc1C` (stereo not given) here?
Its INHIBITION is -11.19%.

How did the INHIBITION turn out when `CC1(C)[C@@H]2CC=C(CN3CCCn4nc(C(=O)O)cc4C3)[C@H]1C2` was run?
The INHIBITION was -17.07%.

With `Cc1cnn(C2CCCN(C(=O)c3ccc4c(c3)CCC4)C2)c1` (stereo not given) as the compound, how does the INHIBITION read?
The INHIBITION was 56.02%.

How did the INHIBITION turn out when `CC1CN(C)c2ccccc2N(C(=O)c2ccc(=O)n(C)c2)C1` (stereo not given) was run?
Its INHIBITION is 15.47%.

Which INHIBITION does the source give for `c1csc(-c2noc(C3CNC3)n2)c1` here?
The INHIBITION was 5.98%.

With `CCc1nccn1CCCNC(=O)c1cnn(-c2ccccc2OC)c1` as the compound, how does the INHIBITION read?
The INHIBITION was -9.69%.

With `Clc1ccccc1CCn1ccnc1-c1cn(C2CCNCC2)nn1` as the compound, how does the INHIBITION read?
Its INHIBITION is -30.83%.

With `O=C(NC[C@]12COC[C@H]1CN(Cc1ccco1)C2)c1ccccc1` as the compound, how does the INHIBITION read?
The INHIBITION was -36.34%.

How did the INHIBITION turn out when `Brc1cnc(NCCCOC2CCOCC2)nc1` was run?
The INHIBITION was 21%.

How did the INHIBITION turn out when `CCOC(=O)CC(C)Nc1nc(C(C)(C)C)nc2c1cnn2C` (stereo not given) was run?
Its INHIBITION is -70.6%.

Which INHIBITION does the source give for `CCOC(=O)CN(C)C1CCc2ccccc21` (stereo not given) here?
Its INHIBITION is 44.71%.

Which INHIBITION does the source give for `CCN(CC1CCCO1)C(=O)Nc1cc(OC)c(OC)cc1C` (stereo not given) here?
Its INHIBITION is -19.76%.

How did the INHIBITION turn out when `CN(C)C(=O)CO[C@H]1CO[C@@]2(CCN(Cc3ccsc3)C2)C1` was run?
Its INHIBITION is -9.99%.
